Data as given in PubChem BioAssay (NCATS).
Where “and” joins values, the source holds several entries; their conditions need not be identical. Equal values may be shown once. Results filed as inconclusive are left out. Some structures have more than one record in an assay (separate samples or runs), and their calls can disagree. Calls of active or inactive are those of the source. Calls come from the whole dose curve; as a rule, active = well fitted inhibition curve with a large enough effect; inconclusive = small, poorly fitted or top-dose-only effect; inactive = flat fitted curve, though single readings scatter.

Tests used:
CRL-7250 = normal cell line; test: Cytotoxic Profiling of Annotated Libraries Using Quantitative High-Throughput Screening (AID 1296008); conditions: Five cell lines viability, CellTiter-Glo ATP luminescence, 48-72 h; max response: stronger effect = lower value; for max response: % is set by controls: 0 for no effect and ±100 for the full control effect
In short: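 Cytotoxicity was measured as CellTiter-Glo ATP luminescence, read after 10 min at room temperature. Compound treatment of the cells lasted 48 or 72 hr at 37 degrees Celsius in a qHTS format.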

Dd2 = test: qHTS profiling for inhibitors of Plasmodium falciparum proliferation (AID 504749); conditions: P. falciparum in erythrocytes, SYBR Green DNA, 72 h; series mostly up to 28.7 µM
In short: (§1)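 Infected RBCs, 0.3% parasitemia/2.5% Hct final; cpd 72 h, 37 C, 5% CO2; lysis buffer with saponin/triton/SYBR Green I, o/n RT dark; FI 485/535; norm. to artemisinin (0.29 uM) and DMSO.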

ECU = test: as above; conditions: P. falciparum in erythrocytes, SYBR Green DNA, 72 h; series mostly up to 28.7 µM
In short: as §1

FAB9 = test: as above; conditions: P. falciparum in erythrocytes, SYBR Green DNA, 72 h; series mostly up to 28.7 µM
In short: as §1

GB4 = test: as above; conditions: P. falciparum in erythrocytes, SYBR Green DNA, 72 h; series mostly up to 28.7 µM
In short: as §1

HB3 = test: as above; conditions: P. falciparum in erythrocytes, SYBR Green DNA, 72 h; series mostly up to 28.7 µM
In short: as §1

ICS = test: as above; conditions: P. falciparum in erythrocytes, SYBR Green DNA, 72 h; series mostly up to 28.7 µM
In short: as §1

JCK = test: as above; conditions: P. falciparum in erythrocytes, SYBR Green DNA, 72 h; series mostly up to 28.7 µM
In short: as §1

N140 = test: as above; conditions: P. falciparum in erythrocytes, SYBR Green DNA, 72 h; series mostly up to 28.7 µM
In short: as §1

P93_24 = test: as above; conditions: P. falciparum in erythrocytes, SYBR Green DNA, 72 h; series mostly up to 28.7 µM
In short: as §1

P94_40 = test: as above; conditions: P. falciparum in erythrocytes, SYBR Green DNA, 72 h; series mostly up to 28.7 µM
In short: as §1

PAD = test: as above; conditions: P. falciparum in erythrocytes, SYBR Green DNA, 72 h; series mostly up to 28.7 µM
In short: as §1

PC15 = test: as above; conditions: P. falciparum in erythrocytes, SYBR Green DNA, 72 h; series mostly up to 28.7 µM
In short: as §1

PC26 = test: as above; conditions: P. falciparum in erythrocytes, SYBR Green DNA, 72 h; series mostly up to 28.7 µM
In short: as §1

PC49 = test: as above; conditions: P. falciparum in erythrocytes, SYBR Green DNA, 72 h; series mostly up to 28.7 µM
In short: as §1

SC27B = test: as above; conditions: P. falciparum in erythrocytes, SYBR Green DNA, 72 h; series mostly up to 28.7 µM
In short: as §1

TAB109 = test: as above; conditions: P. falciparum in erythrocytes, SYBR Green DNA, 72 h; series mostly up to 28.7 µM
In short: as §1

TAB113 = test: as above; conditions: P. falciparum in erythrocytes, SYBR Green DNA, 72 h; series mostly up to 28.7 µM
In short: as §1

TAB165 = test: as above; conditions: P. falciparum in erythrocytes, SYBR Green DNA, 72 h; series mostly up to 28.7 µM
In short: as §1

W2 = test: as above; conditions: P. falciparum in erythrocytes, SYBR Green DNA, 72 h; series mostly up to 28.7 µM
In short: as §1
Note: nearly all actives have a fitted effect of over 60% in size.
Potency is the fitted concentration of half-maximal effect.

COc1nc(-c2ccc3c(c2)OCO3)n(-c2ccc(NC(=O)CSc3ccccc3)cc2)n1
inactive: max response (CRL-7250) -34%

CC1(C)SCCN(S(=O)(=O)c2ccc(OCC#CCO)cc2)[C@@H]1C(=O)NO
inactive: max response (CRL-7250) -4.21%

O=C(O)[C@@H](c1ccc(OCc2ccc3ccccc3n2)cc1)C1CCCC1
inactive: max response (CRL-7250) -8.88%

CCOc1ccn(-c2ccc(F)cc2)c(=O)c1C(=O)Nc1ccc(Oc2ccnc(N)c2Cl)c(F)c1
inactive: max response (CRL-7250) -27.8%

CCCS(=O)(=O)Nc1ccc(F)c(C(=O)c2c[nH]c3ncc(Cl)cc23)c1F
inactive: max response (CRL-7250) -1.21%

C[C@]12CC[C@H](O)CC1=CC[C@@H]1[C@H]2CC[C@]2(C)C(c3cccnc3)=CC[C@H]12
inactive: outcome (CRL-7250)

Cc1ccnc(NS(=O)(=O)c2ccc(NC(=O)Nc3ccc(S(=O)(=O)Nc4nccc(C)n4)cc3)cc2)n1
active: Potency (CRL-7250) 0.372 µM
inactive: max response (CRL-7250) -2.52%

Cc1[nH]c(=O)c(C#N)cc1-c1ccncc1
inactive: Potency (Dd2) | Potency (ECU) | Potency (FAB9) | Potency (GB4) | Potency (HB3) | Potency (ICS) | Potency (JCK) | Potency (N140) | Potency (P93_24) | Potency (P94_40) | Potency (PAD) | Potency (PC15) | Potency (PC26) | Potency (PC49) | Potency (SC27B) | Potency (TAB109) | Potency (TAB113) | Potency (TAB165) | Potency (W2) | max response (CRL-7250) 1.86% and -12.7% | outcome (CRL-7250)

Cc1oncc1C(=O)Nc1ccc(C(F)(F)F)cc1
active: Potency (ICS) 3.16 µM | Potency (W2) 3.22 µM
inactive: Potency (Dd2) | Potency (ECU) | Potency (FAB9) | Potency (JCK) | Potency (N140) | Potency (P94_40) | Potency (PAD) | Potency (PC15) | Potency (PC26) | Potency (PC49) | Potency (SC27B) | Potency (TAB109) | Potency (TAB113) | Potency (TAB165)

C1COC(NC(C2CC2)C2CC2)=N1
active: Potency (PAD) 11.2 µM
inactive: Potency (Dd2) | Potency (FAB9) | Potency (HB3) | Potency (JCK) | Potency (PC15) | Potency (PC49) | Potency (SC27B) | Potency (TAB113) | Potency (W2) | max response (CRL-7250) 1.84% and -1.88%

CC(C)C[C@H](NC(=O)[C@@H](O)[C@H](N)Cc1ccccc1)C(=O)O
active: Potency (Dd2) 3.16 µM | Potency (ECU) 7.94 µM | Potency (FAB9) 10 µM | Potency (GB4) 4.78 µM | Potency (ICS) 4.47 µM | Potency (N140) 7.94 µM | Potency (P93_24) 5.01 µM | Potency (P94_40) 7.08 µM | Potency (PAD) 10 µM | Potency (PC26) 9.53 µM | Potency (SC27B) 7.94 µM | Potency (TAB109) 6.31 µM | Potency (TAB113) 7.08 µM | Potency (TAB165) 5.01 µM | Potency (W2) 1.69 µM

N[C@@H]1CONC1=O
inactive: Potency (Dd2) | Potency (ECU) | Potency (FAB9) | Potency (GB4) | Potency (HB3) | Potency (ICS) | Potency (JCK) | Potency (N140) | Potency (P93_24) | Potency (P94_40) | Potency (PAD) | Potency (PC15) | Potency (PC26) | Potency (PC49) | Potency (SC27B) | Potency (TAB113) | Potency (TAB165) | Potency (W2)

Clc1cccc(Cl)c1NC1=NCCN1
inactive: Potency (Dd2) | Potency (ECU) | Potency (FAB9) | Potency (GB4) | Potency (HB3) | Potency (ICS) | Potency (JCK) | Potency (N140) | Potency (P93_24) | Potency (P94_40) | Potency (PAD) | Potency (PC15) | Potency (PC26) | Potency (PC49) | Potency (SC27B) | Potency (TAB109) | Potency (TAB113) | Potency (TAB165) | Potency (W2) | max response (CRL-7250) 0.663% and -4.74%

CCOC(=O)N1CCC(=C2c3ccc(Cl)cc3CCc3cccnc32)CC1
inactive: Potency (FAB9) | Potency (TAB109)
active: Potency (ECU) 12.6 µM | Potency (GB4) 12 µM | Potency (ICS) 2.24 µM | Potency (N140) 3.98 µM | Potency (P94_40) 11.2 µM | Potency (PAD) 3.16 µM | Potency (PC15) 11.2 µM | Potency (PC26) 12 µM | Potency (PC49) 4.47 µM | Potency (SC27B) 6.31 µM | Potency (TAB165) 2.51 µM | Potency (W2) 8.49 µM

NC(=O)c1cnccn1
inactive: Potency (Dd2) | Potency (ECU) | Potency (FAB9) | Potency (GB4) | Potency (HB3) | Potency (ICS) | Potency (JCK) | Potency (N140) | Potency (P93_24) | Potency (P94_40) | Potency (PAD) | Potency (PC15) | Potency (PC26) | Potency (PC49) | Potency (SC27B) | Potency (TAB109) | Potency (TAB113) | Potency (TAB165) | Potency (W2) | max response (CRL-7250) 3.02% and 1.22%

Nc1nc2ccc(OC(F)(F)F)cc2s1
inactive: Potency (Dd2) | Potency (ECU) | Potency (FAB9) | Potency (GB4) | Potency (HB3) | Potency (ICS) | Potency (JCK) | Potency (N140) | Potency (P93_24) | Potency (PAD) | Potency (PC15) | Potency (PC26) | Potency (PC49) | Potency (TAB109) | Potency (TAB113) | Potency (TAB165) | Potency (W2) | outcome (CRL-7250)

O=C1CCc2cc(OCCCCc3nnnn3C3CCCCC3)ccc2N1
inactive: Potency (GB4) | Potency (ICS) | Potency (JCK) | Potency (TAB109) | Potency (W2) | max response (CRL-7250) -14.2% and -108%

COc1ccc2nc(S(=O)Cc3ncc(C)c(OC)c3C)[nH]c2c1 (stereo not given)
inactive: Potency (Dd2) | Potency (ECU) | Potency (FAB9) | Potency (HB3) | Potency (JCK) | Potency (N140) | Potency (P93_24) | Potency (P94_40) | Potency (PC15) | Potency (PC49) | Potency (SC27B) | Potency (TAB109) | Potency (TAB113)
active: Potency (ICS) 14.1 µM

Cc1ccc(N(CC2=NCCN2)c2cccc(O)c2)cc1
inactive: Potency (Dd2) | Potency (ECU) | Potency (FAB9) | Potency (GB4) | Potency (HB3) | Potency (ICS) | Potency (JCK) | Potency (N140) | Potency (P93_24) | Potency (P94_40) | Potency (PAD) | Potency (PC15) | Potency (PC26) | Potency (PC49) | Potency (SC27B) | Potency (TAB109) | Potency (TAB113) | Potency (TAB165) | Potency (W2)
